Structures can show the parent of a compound that is named as a salt.
Tested on: replication-induced senescent mouse newborn dermal fibroblasts (NBF)
Test: relative cell viability of senescent cells (fraction); higher = less killing of senescent cells
Conditions: 1 µM; 3 days
Method: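 Replication-induced senescent newborn mouse skin fibroblasts (NBFs) in 24-well plates were treated with a Selleck FDA-approved drug library at 1 µM for 3 days.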

| SMILES | relative cell viability |
| --- | --- |
| CCCSc1ccc2[nH]c(NC(=O)OC)nc2c1 [Albendazole] | 1.08 |
| O=c1[nH]c(=O)n([C@H]2C[C@H](O)[C@@H](CO)O2)cc1I [Idoxuridine] | 0.949 |
| Cc1ccc(NC(=O)c2ccc(CN3CCN(C)CC3)cc2)cc1Nc1nccc(-c2cccnc2)n1 [Imatinib (STI571)] | 1.12 |
| CNCc1ccc(-c2[nH]c3cc(F)cc4c3c2CCNC4=O)cc1 | 0.0458 |
| COc1cc2ncnc(Nc3ccc(F)c(Cl)c3)c2cc1OCCCN1CCOCC1 [Gefitinib (ZD1839)] | 1.01 |
| CC(C)Cc1ccc(C(C)C(=O)O)cc1 (stereo not given) [Ibuprofen] | 0.765 |
| CC1Cc2ccccc2N1NC(=O)c1ccc(Cl)c(S(N)(=O)=O)c1 (stereo not given) [Indapamide] | 0.965 |
| CC(C)[N+]1(C)[C@@H]2CC[C@H]1C[C@@H](OC(=O)C(CO)c1ccccc1)C2 (stereo not given in full) [Ipratropium Bromide] | 0.902 |
| CC[C@H]1OC(=O)[C@H](C)[C@@H](O[C@H]2C[C@@](C)(OC)[C@@H](O)[C@H](C)O2)[C@H](C)[C@@H](O[C@@H]2O[C@H](C)C[C@H](N(C)C)[C@H]2O)[C@](C)(O)C[C@@H](C)CN(C)[C@H](C)[C@@H](O)[C@]1(C)O [Azithromycin] | 0.879 |
| O=c1[nH]cc(F)c(=O)[nH]1 [Fluorouracil (5-Fluoracil, 5-FU)] | 0.0476 |
| COc1ccccc1OCC(O)CN1CCN(CC(=O)Nc2c(C)cccc2C)CC1 (stereo not given) [Ranolazine 2HCl] | 0.773 |
| Cn1cnc2c(F)c(Nc3ccc(Br)cc3Cl)c(C(=O)NOCCO)cc21 [Selumetinib (AZD6244)] | 0.897 |
| Cc1[nH]c(/C=C2\C(=O)Nc3ccccc32)c(C)c1CCC(=O)O [Orantinib (TSU-68, SU6668)] | 0.577 |
| C[C@]12CCC(=O)C=C1CC[C@@H]1[C@@H]2[C@@H](O)C[C@@]2(C)[C@H]1CC[C@]2(O)C(=O)CO [Hydrocortisone] | 0.786 |
| CC(C)C[C@H](NC(=O)[C@@H](NC(=O)c1cccc(-c2ccccc2)n1)[C@@H](C)O)B(O)O | 1.1 |
| COC(=O)[C@@H]1CC2=CC(=O)CC[C@]2(C)[C@@]23O[C@@H]2C[C@@]2(C)[C@@H](CC[C@@]24CCC(=O)O4)[C@H]13 [Eplerenone] | 0.925 |
| COC(=O)Nc1nc2cc([S+]([O-])c3ccccc3)ccc2[nH]1 (stereo not given) [Oxfendazole] | 1.04 |
| COc1cc2nc(N3CCN(C(=O)c4ccco4)CC3)nc(N)c2cc1OC [Prazosin HCl] | 0.927 |
| Cc1cnc(C(=O)NCCc2ccc(S(=O)(=O)NC(=O)NC3CCCCC3)cc2)cn1 [Glipizide] | 0.23 |
| O=C(O)CSCC(=O)NC1CCSC1=O (stereo not given) [Erdosteine] | 0.979 |

| SMILES | relative cell viability |
| --- | --- |
| C[N+]1(C)[C@@H]2C[C@@H](OC(=O)C(O)(c3cccs3)c3cccs3)C[C@H]1[C@@H]1O[C@@H]12 [Tiotropium Bromide hydrate] | 1.07 |
| CO[C@H]1/C=C/O[C@@]2(C)Oc3c(C)c(O)c4c(O)c(c(/C=N/N5CCN(C6CCCC6)CC5)c(O)c4c3C2=O)NC(=O)/C(C)=C\C=C\[C@H](C)[C@H](O)[C@@H](C)[C@@H](O)[C@@H](C)[C@H](OC(C)=O)[C@@H]1C [Rifapentine] | 0.659 |
| C[C@H]1C[C@@H]2[C@H]([C@@H](O)C[C@@]3(C)[C@H]2CC[C@]3(O)C(=O)CO)[C@@]2(C)C=CC(=O)C=C12 [Methylprednisolone] | 1.09 |
| COc1ccccc1OCC(O)CO (stereo not given) [Guaifenesin] | 1.12 |
| CO[C@H]1C[C@@H]2CC[C@@H](C)[C@@](O)(O2)C(=O)C(=O)N2CCCC[C@H]2C(=O)O[C@H]([C@H](C)C[C@@H]2CC[C@@H](OCCO)[C@H](OC)C2)CC(=O)[C@H](C)/C=C(\C)[C@@H](O)[C@@H](OC)C(=O)[C@H](C)C[C@H](C)/C=C/C=C/C=C/1C [Everolimus (RAD001)] | 0.765 |
| CS(=O)(=O)OCCCCOS(C)(=O)=O [Busulfan] | 1.03 |
| Nc1nc2ccc(OC(F)(F)F)cc2s1 [Riluzole] | 0.836 |
| C[C@]1(O)C[C@@H](c2nc(-c3ccc4ccc(-c5ccccc5)nc4c3)c3c(N)nccn32)C1 [Linsitinib (OSI-906)] | 0.445 |
| [I-].[K+] [Potassium Iodide] | 0.937 |
| O=S(=O)(c1cccc2cnccc12)N1CCCNCC1 [Fasudil (HA-1077) HCl] | 1.14 |
| CCc1cc(C(N)=S)ccn1 [Ethionamide] | 0.932 |
| COc1ccc([C@]2(C#N)CC[C@@H](C(=O)O)CC2)cc1OC1CCCC1 [Cilomilast] | 0.332 |
| COC(=O)C1=C(C)NC(C)=C(C(=O)OC(C)C)C1c1cccc2nonc12 (stereo not given) [Isradipine] | 0.977 |
| COc1cc2nccc(Oc3ccc(NC(=O)Nc4cc(C)on4)c(Cl)c3)c2cc1OC [Tivozanib (AV-951)] | 1.04 |
| c1ccc2c(CC3=NCCN3)cccc2c1 [Naphazoline HCl] | 0.868 |
| C#Cc1cccc(Nc2ncnc3cc(OC)c(OCCCCCCC(=O)NO)cc23)c1 | 1.02 |
| CC/C(=C(/CC)c1ccc(O)cc1)c1ccc(O)cc1 [Diethylstilbestrol] | 1.06 |
| COc1cc2nccc(Oc3ccc(NC(=O)C4(C(=O)Nc5ccc(F)cc5)CC4)cc3)c2cc1OC | 0.453 |
| C[C@@H](c1ncncc1F)[C@](O)(Cn1cncn1)c1ccc(F)cc1F [Voriconazole] | 0.928 |
| CCCNC(C)C(=O)Nc1ccccc1C (stereo not given) [Prilocaine] | 0.827 |
